From PubChem BioAssay (Tox21)
Records with an inconclusive call do not appear. The source made the active and inactive calls. Unless noted, calls come from the whole dose curve; as a rule, active = well fitted curve in the direction sought with a large enough effect in the repeat runs; inconclusive = weak or mixed curves; inactive = no such curve, though single readings can be large; an effect the other way counts as inactive or inconclusive.

Tests used:
[1] = qHTS assay to test for compound auto fluorescence at 535 nm (green) in HEK293 cells (AID 720680)
[2] = qHTS assay to test for compound auto fluorescence at 460 nm (blue) in HEK293 cell free culture (AID 720681)
In short: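 Blue fluorescence (Ex 405/Em 460 nm, triamterene-equivalent) was read immediately after pin transfer of compound or DMSO into medium (DMEM, 10% FBS) without cells.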

[3] = qHTS assay to test for compound auto fluorescence at 535 nm (green) in HEK293 cell free culture (AID 720682)
In short: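 Steps: dispense DMEM/10% FBS into empty wells; pin in compound or DMSO; measure fluorescence at 485/535 nm. Values are fluorescein equivalents.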

[4] = qHTS assay to test for compound auto fluorescence at 590 nm (red) in HEK293 cell free culture (AID 720683)
In short: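 Red-channel autofluorescence of compounds in culture medium (DMEM, 10% FBS), no cells, measured at 540/590 nm. Rose Bengal sodium is the reference fluorophore for equivalence.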

[5] = qHTS assay to test for compound auto fluorescence at 590 nm (red) in HepG2 cell free culture (AID 720684)
In short: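 Steps: dispense MEM/10% FBS medium, no cells; pin compound or DMSO vehicle; read red channel, Ex/Em 540/590 nm. Output given as Rose Bengal sodium equivalents.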

[6] = qHTS assay to test for compound auto fluorescence at 460 nm (blue) in HepG2 cell free culture (AID 720685)
In short: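 Compound (23 nL) or DMSO pinned into cell-free MEM with 10% FBS; blue fluorescence read at 405/460 nm excitation/emission, expressed as auto-fluorescence equivalency to triamterene.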

[7] = qHTS assay to test for compound auto fluorescence at 535 nm (green) in HepG2 cell free culture (AID 720686)
[8] = qHTS assay to test for compound auto fluorescence at 460 nm (blue) in HepG2 cells (AID 720687)
In short: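 Blue-channel autofluorescence (Ex/Em 405/460 nm, triamterene-equivalent) was measured after 1 hr compound exposure at 37 C, 5% CO2. Cells were HepG2, plated overnight at 37 C in MEM plus 10% FBS.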

[9] = target: Glucocorticoid receptor (Homo sapiens) (UniProt P04150); assay: qHTS assay to identify small molecule agonists of the glucocorticoid receptor (GR) signaling pathway (AID 720691; active = well fitted activation curve with a large enough effect in the signal ratio in the repeat runs, not every such curve was filed as active; the % refers to the signal ratio); conditions: GR-bla HeLa, beta-lactamase reporter ratio, 18 h; activation: at 62.4 µM (top of the series)
Chain of Glucocorticoid receptor (Homo sapiens) (P04150 whole entry, looked up): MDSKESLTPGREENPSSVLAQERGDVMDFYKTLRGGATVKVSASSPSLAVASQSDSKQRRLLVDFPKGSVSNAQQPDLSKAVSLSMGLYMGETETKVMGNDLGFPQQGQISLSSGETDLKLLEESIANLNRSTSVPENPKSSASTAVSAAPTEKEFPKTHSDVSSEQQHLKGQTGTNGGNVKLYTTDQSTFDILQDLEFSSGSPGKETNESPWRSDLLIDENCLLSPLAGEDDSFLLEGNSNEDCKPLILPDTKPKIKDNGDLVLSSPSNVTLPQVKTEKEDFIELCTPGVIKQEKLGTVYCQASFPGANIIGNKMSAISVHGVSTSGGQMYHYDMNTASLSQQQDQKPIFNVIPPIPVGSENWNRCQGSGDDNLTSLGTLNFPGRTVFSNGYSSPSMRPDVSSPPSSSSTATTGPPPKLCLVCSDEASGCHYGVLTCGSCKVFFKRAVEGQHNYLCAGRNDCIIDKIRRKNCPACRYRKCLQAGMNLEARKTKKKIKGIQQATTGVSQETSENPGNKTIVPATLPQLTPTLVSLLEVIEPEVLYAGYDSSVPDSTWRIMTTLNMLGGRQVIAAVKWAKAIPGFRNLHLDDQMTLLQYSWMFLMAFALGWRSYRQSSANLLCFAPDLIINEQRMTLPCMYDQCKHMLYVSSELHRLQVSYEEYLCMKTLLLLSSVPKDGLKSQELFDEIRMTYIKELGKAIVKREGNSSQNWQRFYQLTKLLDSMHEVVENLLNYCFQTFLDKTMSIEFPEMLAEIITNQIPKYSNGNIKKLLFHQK
In short: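 qHTS in GR-bla HeLa cells: 4 h settling at 37 C/5% CO2, 18 h compound incubation at 37 C, 2 h LiveBLAzer B/G FRET substrate at room temperature, fluorescence intensity measured.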

[10] = target: Glucocorticoid receptor (Homo sapiens) (UniProt P04150); assay: qHTS assay to identify small molecule antagonists of the glucocorticoid receptor (GR) signaling pathway (AID 720692; active = well fitted inhibition curve with a large enough effect in the signal ratio in the repeat runs, not every such curve was filed as active; the % refers to the signal ratio)
In short: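 Inhibition of glucocorticoid signalling is measured in HeLa cells with a GRE-controlled beta-lactamase reporter; cells are co-treated with compound and 5 nM dexamethasone (final) for 18 h before FRET substrate readout.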

[11] = qHTS assay to identify small molecule antagonists of the glucocorticoid receptor (GR) signaling pathway - cell viability counter screen (AID 720693); note: nearly all actives have a fitted effect of over 55% in size
[12] = qHTS assay for identifying genotoxic compounds that show differential cytotoxicity against isogenic chicken DT40 cell lines with known DNA damage response pathways - wild type cell line (AID 743012); note: nearly all actives have a fitted effect of over 60% in size
In short: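 First, wild type DT40 cells were plated at 300 per well and equilibrated about 0.5 h at 37 C/5% CO2. Next, compounds in DMSO were added and exposure lasted 40 h. Finally, CellTiter-Glo was added for 30 min at room temperature and luminescence recorded.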

[13] = qHTS assay for identifying genotoxic compounds that show differential cytotoxicity against isogenic chicken DT40 cell lines with known DNA damage response pathways - Rev3 mutant cell line (AID 743014); note: nearly all actives have a fitted effect of over 55% in size
[14] = qHTS assay for identifying genotoxic compounds that show differential cytotoxicity against isogenic chicken DT40 cell lines with known DNA damage response pathways - Rad54/Ku70 mutant cell line (AID 743015); note: nearly all actives have a fitted effect of over 60% in size
[15] = qHTS assay to identify small molecule antagonists of the androgen receptor (AR) signaling pathway - cell viability counter screen (AID 743033; note: nearly all actives have a fitted effect of over 45% in size)
[16] = qHTS assay to identify small molecule antagonists of the androgen receptor (AR) signaling pathway using the MDA cell line - cell viability counter screen (AID 743041; note: nearly all actives have a fitted effect of over 45% in size)
In short: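 Cells were plated at 3,000 per well and left 5 h. Compounds in DMSO were then pinned in, followed by R1881. After 16 h at 37C, CellTiter-Fluor fluorescence gave viability.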

[17] = target: Androgen receptor (Homo sapiens) (UniProt P10275); assay: qHTS assay to identify small molecule antagonists of the androgen receptor (AR) signaling pathway (AID 743035; active = well fitted inhibition curve with a large enough effect in the signal ratio in the repeat runs, not every such curve was filed as active; the % refers to the signal ratio)
Chain of Androgen receptor (Homo sapiens) (P10275 whole entry, looked up): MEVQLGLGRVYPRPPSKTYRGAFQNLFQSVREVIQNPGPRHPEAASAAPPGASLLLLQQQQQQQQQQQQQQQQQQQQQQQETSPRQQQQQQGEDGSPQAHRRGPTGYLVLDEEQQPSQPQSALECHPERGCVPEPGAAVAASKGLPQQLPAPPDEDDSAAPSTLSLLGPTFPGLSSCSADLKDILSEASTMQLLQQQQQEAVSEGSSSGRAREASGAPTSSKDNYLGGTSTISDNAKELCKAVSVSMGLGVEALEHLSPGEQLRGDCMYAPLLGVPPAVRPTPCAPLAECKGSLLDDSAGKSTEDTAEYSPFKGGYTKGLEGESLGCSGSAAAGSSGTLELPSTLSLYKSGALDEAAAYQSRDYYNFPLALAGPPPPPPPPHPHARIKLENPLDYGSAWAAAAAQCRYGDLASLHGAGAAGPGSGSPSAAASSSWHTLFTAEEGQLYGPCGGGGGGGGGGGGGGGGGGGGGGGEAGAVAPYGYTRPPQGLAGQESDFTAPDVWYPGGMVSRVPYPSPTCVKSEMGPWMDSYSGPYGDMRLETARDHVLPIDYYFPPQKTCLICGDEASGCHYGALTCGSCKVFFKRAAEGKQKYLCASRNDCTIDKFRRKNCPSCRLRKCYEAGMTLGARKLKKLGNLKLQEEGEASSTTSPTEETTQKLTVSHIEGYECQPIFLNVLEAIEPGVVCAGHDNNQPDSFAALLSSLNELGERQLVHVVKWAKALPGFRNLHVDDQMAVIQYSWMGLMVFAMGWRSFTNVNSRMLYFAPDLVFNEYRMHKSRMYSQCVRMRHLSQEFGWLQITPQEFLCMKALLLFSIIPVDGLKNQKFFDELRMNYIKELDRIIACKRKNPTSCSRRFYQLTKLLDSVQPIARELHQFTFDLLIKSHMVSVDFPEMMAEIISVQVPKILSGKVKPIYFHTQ
In short: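 Beta-lactamase FRET read (2 h RT incubation with LiveBLAzer B/G) following 16 h of compound plus R1881 treatment of AR-UAS-bla HEK293 cells, which had been pre-incubated 4 h at 37C.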

[18] = target: Androgen receptor (Homo sapiens) (UniProt P10275); assay: qHTS assay to identify small molecule agonists of the androgen receptor (AR) signaling pathway (AID 743036; active = well fitted activation curve with a large enough effect in the signal ratio in the repeat runs, with a control signal flat, not every such curve was filed as active; the % refers to the signal ratio)
In short: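 Reporter line: GeneBLAzer AR-UAS-bla-GripTite (HEK293). Steps: plate cells, 4 h rest, add compounds, 16 h at 37C, add LiveBLAzer B/G substrate, 2 h at RT, read fluorescence.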

[19] = target: Androgen receptor (Homo sapiens) (UniProt P10275); assay: qHTS assay to identify small molecule agonists of the androgen receptor (AR) signaling pathway using the MDA cell line (AID 743040; note: nearly all actives have a fitted effect of over 20% in size)
In short: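 Cells plated, 5 h at 37C/0% CO2; compound or DMSO pinned; 16 h at 37C; ONE-Glo added; luminescence measured after 30 min at room temperature. Reporter line: MDA-kb2 with MMTV-luciferase responsive to AR and GR.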

[20] = target: Androgen receptor (Homo sapiens) (UniProt P10275); assay: qHTS assay to identify small molecule antagonists of the androgen receptor (AR) signaling pathway using the MDA cell line (AID 743042; note: nearly all actives have a fitted effect of over 55% in size)
In short: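 Antagonist mode: compounds plus R1881 agonist added to MDA-kb2 AR-luc cells, incubated 16 h at 37C. Luciferase reporter luminescence quantified, with multiplexed CellTiter-Fluor readout for cell viability.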

Measured: Potency

Cc1ccc(S(N)(=O)=O)cc1
inactive: [1] | [2] | [3] | [4] | [5] | [6] | [7] | [8] | [9] | [10] | [11] | [12] | [13] | [14] | [15] | [16]

CCc1cccc(C)c1N
inactive: [1] | [2] | [3] | [4] | [5] | [6] | [7] | [8] | [9] | [10] | [11] | [12] | [14] | [15] | [17] | [18] | [19] | [16] | [20]

C/C=C1/CC2C=CC1C2 (stereo unspecified)
inactive: [1] | [2] | [3] | [4] | [5] | [6] | [7] | [8] | [9] | [10] | [11] | [12] | [13] | [14] | [15] | [16]

O=C(OCCOCCOC(=O)c1ccccc1)c1ccccc1
inactive: [1] | [2] | [3] | [4] | [5] | [6] | [7] | [8] | [9] | [10] | [11] | [12] | [14] | [15] | [16]

O=C1CCC(N2C(=O)c3ccccc3C2=O)C(=O)N1 (stereo unspecified)
inactive: [1] | [2] | [3] | [4] | [5] | [6] | [7] | [8] | [9] | [10] | [11] | [12] | [13] | [14] | [15] | [16]

CC1=CC(=O)NS(=O)(=O)O1
inactive: [1] | [2] | [3] | [4] | [5] | [6] | [7] | [8] | [9] | [10] | [11] | [12] | [14] | [15] | [16]

O=C(O)c1cc(C(=O)O)cc(S(=O)(=O)O)c1
inactive: [1] | [2] | [3] | [4] | [5] | [6] | [7] | [8] | [9] | [10] | [11] | [12] | [14] | [15] | [16]

Cc1cc(C)c(C)cc1C
inactive: [1] | [2] | [3] | [4] | [5] | [6] | [7] | [8] | [11] | [12] | [13] | [14] | [15] | [16]

CCCCCCCCCCCCCCCO
inactive: [1] | [2] | [3] | [4] | [5] | [6] | [7] | [8] | [11] | [12] | [13] | [14] | [15] | [16]

COc1ccc(Cl)cc1C(=O)NCCc1ccc(S(=O)(=O)NC(=O)NC2CCCCC2)cc1
inactive: [1] | [2] | [3] | [4] | [5] | [6] | [7] | [8] | [11] | [13] | [15] | [16]

CCCCCCCCCCCCCCO
inactive: [1] | [2] | [3] | [4] | [5] | [6] | [7] | [8] | [11] | [12] | [13] | [14] | [15] | [16]

CCCCCCCCCCCCOCCO
inactive: [1] | [2] | [3] | [4] | [5] | [6] | [7] | [8] | [9] | [11] | [14] | [18] | [19] | [16] | [20]

O=C(O)c1cc(=O)c2c(OCC(O)COc3cccc4oc(C(=O)O)cc(=O)c34)cccc2o1
inactive: [1] | [2] | [3] | [4] | [5] | [6] | [7] | [8] | [11] | [12] | [14] | [15] | [16]

Cc1occc(=O)c1O
inactive: [1] | [2] | [3] | [4] | [5] | [6] | [7] | [8] | [11] | [12] | [14] | [15] | [16]

CC1=CCC2CC1C2(C)C (stereo unspecified)
inactive: [1] | [2] | [3] | [4] | [5] | [6] | [7] | [8] | [11] | [12] | [13] | [14] | [15] | [16]

C=CCNC(N)=S
inactive: [1] | [2] | [3] | [4] | [5] | [6] | [7] | [8] | [11] | [12] | [13] | [14] | [15] | [16]

C=C(C)C(=O)Nc1ccc(Cl)c(Cl)c1
inactive: [1] | [2] | [3] | [4] | [5] | [6] | [7] | [8] | [11] | [12] | [13] | [14] | [16]

CCCCC(CC)COC(=O)CCCCC(=O)OCC(CC)CCCC (stereo unspecified)
inactive: [1] | [2] | [3] | [4] | [5] | [6] | [7] | [8] | [9] | [10] | [11] | [15] | [16]
